The results in this text go back to publication PMC4336329 (PLoS ONE, 2015).

Among all 310,000 compounds or so, about 2,200 (0.71%) showed an effect of 50% or more. The effect is printed as a negative number. For the sample, strong results were picked, then their nearest neighbours and some compounds at random.

The target in the assay is human ether-à-go-go-related gene (hERG) potassium channel (human, UniProt Q12809). The assay can be described thus: primary screen, population patch clamp on CHO cells stably expressing hERG; higher = less effect of the substance.
Sequence of human ether-à-go-go-related gene (hERG) potassium channel (Q12809 whole entry, looked up): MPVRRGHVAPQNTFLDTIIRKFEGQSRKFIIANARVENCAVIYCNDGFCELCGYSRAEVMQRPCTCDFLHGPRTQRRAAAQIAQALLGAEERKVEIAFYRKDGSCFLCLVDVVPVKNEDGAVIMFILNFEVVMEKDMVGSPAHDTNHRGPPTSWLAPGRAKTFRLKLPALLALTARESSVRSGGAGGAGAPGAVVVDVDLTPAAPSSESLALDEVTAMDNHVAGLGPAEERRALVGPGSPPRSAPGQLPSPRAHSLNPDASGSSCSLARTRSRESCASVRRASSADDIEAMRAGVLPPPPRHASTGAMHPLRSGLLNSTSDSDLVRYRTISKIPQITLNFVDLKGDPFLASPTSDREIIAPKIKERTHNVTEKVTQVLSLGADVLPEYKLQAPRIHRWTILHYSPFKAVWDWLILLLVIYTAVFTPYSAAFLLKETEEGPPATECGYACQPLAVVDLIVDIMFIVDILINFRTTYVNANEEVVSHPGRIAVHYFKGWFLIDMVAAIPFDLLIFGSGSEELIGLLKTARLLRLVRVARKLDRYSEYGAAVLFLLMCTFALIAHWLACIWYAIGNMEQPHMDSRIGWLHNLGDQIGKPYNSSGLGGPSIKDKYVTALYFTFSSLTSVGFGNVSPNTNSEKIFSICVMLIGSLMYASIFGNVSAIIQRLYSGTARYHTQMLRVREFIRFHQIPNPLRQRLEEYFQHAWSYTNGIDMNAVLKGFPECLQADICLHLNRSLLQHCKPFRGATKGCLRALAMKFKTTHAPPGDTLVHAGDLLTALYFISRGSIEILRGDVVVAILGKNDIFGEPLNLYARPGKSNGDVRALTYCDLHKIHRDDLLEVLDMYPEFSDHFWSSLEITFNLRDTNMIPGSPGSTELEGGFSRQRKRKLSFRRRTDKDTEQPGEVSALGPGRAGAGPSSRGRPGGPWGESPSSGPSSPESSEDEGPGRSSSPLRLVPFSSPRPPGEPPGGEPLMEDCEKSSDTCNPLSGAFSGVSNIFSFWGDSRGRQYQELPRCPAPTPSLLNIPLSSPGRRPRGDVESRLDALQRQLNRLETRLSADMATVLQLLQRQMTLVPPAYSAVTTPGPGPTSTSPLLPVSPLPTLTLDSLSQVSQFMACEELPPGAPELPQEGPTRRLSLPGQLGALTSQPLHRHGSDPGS
`CCOC(=O)CSc1nc(CC)nc2ccccc12`: the “hERG current change (%, negative = inhibition) at 1uM” value came to 4.2%. The value for `Cc1sc2nc(CSc3ccccc3)nc(NCCN(C)C)c2c1C` was -50.1%; that for `COCCOc1nc2ccccc2nc1C` was 6.8%; that for `CCC(C(=O)N1CCN(Cc2ccc3c(c2)OCO3)CC1)n1c(=O)[nH]c2ccccc2c1=O` (stereo not drawn) was -8.55%. The value for `CN1CCN(C(=O)C2CCC(=O)N(Cc3cccc(C(F)(F)F)c3)C2)CC1` (stereo not drawn) was 6.99%. Take `C[C@H]1CN=C(N(C)C)N1CCC1CCCCC1`: the “hERG current change (%, negative = inhibition) at 1uM” value was 13.6%. The same measure for `O=C(NCc1ccc(OC(F)(F)F)cc1)C1CC2Cn3c(nc4ccccc43)C2N1c1ccccc1` (stereo not drawn): -15.8%; for `O=C(c1cc([N+](=O)[O-])ccc1N1CCCCC1)N1CCc2ccccc21`: 8.63%. The value for `N#Cc1ccccc1S(=O)(=O)N1CCN(CC(=O)Nc2ccccc2C(=O)NC2CC2)CC1` was -25.4%.

For the compound `Cc1ccccc1N1CCN(C2CCCN(C(=O)c3cc(CC(C)C)nn3C)C2)CC1` (stereo not drawn), the “hERG current change (%, negative = inhibition) at 1uM” value was 5.95%. The same measure for `CC1CCCN(CCCOc2ccc([N+](=O)[O-])cc2)C1.O=C(O)C(=O)O` (stereo not drawn): -77.4%. The value for `C/C(=N\Nc1nc2ccccc2[nH]1)c1ccccn1` was -55.5%. The same measure for `COc1ccc(CC2(CO)CCN(Cc3cccc(OC)c3OC)CC2)cc1`: -17.3%; for `COc1ccc(-n2nc(C(=O)NCC(=O)N3CCCCC3)c3ccccc3c2=O)c(OC)c1`: 15.2%; for `COC(=O)C1=C(C(=O)OC)SC2(S1)C(C(=O)OC)=C(C(=O)OC)SC1=C2c2cc(C)ccc2NC1(C)C`: 11%. On to `CC(Sc1ccc(Cl)cc1)C(=O)Nc1ccccc1-c1ccccc1` (stereo not drawn), for which the “hERG current change (%, negative = inhibition) at 1uM” value was 17.4%. The same measure for `COc1cccc(-c2cccc(NC(=O)C3CCN(C4CCOCC4)CC3)c2)c1`: -14.6%; for `C=CCOc1ccccc1CN1CCC(Oc2ccc(C(=O)N3CCCC3)cc2)CC1`: -19.5%. As to `CCOC(=O)c1oc2ccccc2c1CSc1nnnn1-c1ccc(C)cc1`, the “hERG current change (%, negative = inhibition) at 1uM” value was 5.36%.

For `S=c1[nH]nc(-c2cc(-c3ccco3)[nH]n2)n1-c1ccccc1`, the “hERG current change (%, negative = inhibition) at 1uM” value stood at 3.15%. The value for `Cc1cc(=O)oc2c3c(cc(OCC(=O)NCc4ccco4)c12)OC(C)(C)CC3` was -1.54%.

In the case of `Cl.OC(COc1ccc(F)cc1)CN1CCN(c2ccccc2F)CC1` (stereo not drawn), the “hERG current change (%, negative = inhibition) at 1uM” value was -49.5%.

On to `COc1ccc(CSC2=NCCN2)cc1Br`, for which the “hERG current change (%, negative = inhibition) at 1uM” value is recorded as 10.8%.

Take `O=c1ccc(-c2nc3cc(Cl)ccc3n2Cc2ccccc2)c[nH]1`: the “hERG current change (%, negative = inhibition) at 1uM” value is -45%. Take `Cc1cc(OCc2cccc(S(=O)(=O)N3CCOCC3)c2)ccc1Cl`: the “hERG current change (%, negative = inhibition) at 1uM” value is 4.05%. The same measure for `COc1ccc(/C=C/C(=O)NCCOc2ccc(C)cc2)cc1`: 10.5%; for `CCN(CC(=O)Nc1ccc(OC(F)F)cc1)C1CCCCC1`: -61.6%. The same measure for `CCOC(=O)C1(Cc2ccc(Cl)cc2)CCN(C(=O)c2cscn2)CC1`: -12.4%.

For the compound `Cc1cc(C)cc(N(C(=O)c2csnn2)C(C(=O)NC2CCCCC2)c2ccccn2)c1` (stereo not drawn), the “hERG current change (%, negative = inhibition) at 1uM” value was 11.5%. The same measure for `COc1cc(OC)c2nc(C)c3c(c2c1)N(c1ccc(O)cc1)CC3`: -57.2%; for `CC(C)Cc1ccc(C(C)C(N)=NCCc2ccccc2)cc1.Cl` (stereo not drawn): -16%; for `CC(Nc1nc(N2CCNCC2)nc2ccccc12)c1ccccc1` (stereo not drawn): -31.7%. The same measure for `Cn1c(CN2CCN(C(=O)c3ccc(F)cc3)CC2)nc2cc([N+](=O)[O-])ccc21`: -59.1%; for `O=C(Nc1ccccc1SCC1CSc2nc3ccccc3c(=O)n21)c1ccccc1` (stereo not drawn): -24.7%; for `O=c1[nH]c(SCc2ccccc2)nc2c1cnn2-c1ccc(F)cc1`: 4.7%.

As to `Cc1sc(NC(=O)c2ccccc2F)c(CN2CCCCC2)c1C`, the “hERG current change (%, negative = inhibition) at 1uM” value is reported as 9.65%. The value for `O=C(O)C(=O)O.OC(COC(c1ccc(F)cc1)c1ccc(F)cc1)CN1CCCC(C(F)(F)F)C1` (stereo not drawn) was 14%. The same measure for `COc1cccc(CN2CCN(C(=O)COc3ccc4ccccc4c3)CC2)c1`: 10.5%; for `Cl.OC(COc1ccc(Br)cc1)CN1CCC(Cc2ccccc2)CC1` (stereo not drawn): -83.7%; for `COc1cccc(OC)c1OCCCCN1CCC(Cc2ccccc2)CC1.O=C(O)C(=O)O`: -78.6%. The value for `CC(=O)N1CCN(c2nc(-c3ccco3)c3c(c2C#N)CC(C)(C)SC3)CC1` was 7.62%; that for `CCCNC(=O)CN(Cc1ccccc1F)S(=O)(=O)c1ccc(C)cc1` was 5.85%; that for `Cc1ccc(C(=O)N/C(=C\c2ccc(Cl)cc2)C(=O)NCCCN2CCOCC2)cc1` was -78.6%. `CC(C)CNS(=O)(=O)c1ccc(CCC(=O)N2CCN(c3ccc(F)cc3)CC2)cc1`: the “hERG current change (%, negative = inhibition) at 1uM” value is -9.44%. With `CC1(c2nnc(-c3cccc(Cl)c3)o2)CC(c2cccc([N+](=O)[O-])c2)=NO1` (stereo not drawn), the “hERG current change (%, negative = inhibition) at 1uM” value stood at 16.3%.
